Assay outcomes (PubChem)
TDP1 block: blocks human tyrosyl-DNA phosphodiesterase 1 | 350,000 compounds, 0.28% hits | Q9NUW8 | recombinant TDP1, AlphaScreen DNA substrate cleavage | Potency, µM (doses to about 130 µM), without a hit: at the highest dose activity change, negative = inhibition, actives largely listed as inhibitors; further: potency means the concentration at half of the fitted maximal effect; on the % scale 0 is the no-effect control and ±100 the full control effect; nearly all actives have a fitted effect of over 40% in size
Target sequence (Q9NUW8 whole entry, looked up): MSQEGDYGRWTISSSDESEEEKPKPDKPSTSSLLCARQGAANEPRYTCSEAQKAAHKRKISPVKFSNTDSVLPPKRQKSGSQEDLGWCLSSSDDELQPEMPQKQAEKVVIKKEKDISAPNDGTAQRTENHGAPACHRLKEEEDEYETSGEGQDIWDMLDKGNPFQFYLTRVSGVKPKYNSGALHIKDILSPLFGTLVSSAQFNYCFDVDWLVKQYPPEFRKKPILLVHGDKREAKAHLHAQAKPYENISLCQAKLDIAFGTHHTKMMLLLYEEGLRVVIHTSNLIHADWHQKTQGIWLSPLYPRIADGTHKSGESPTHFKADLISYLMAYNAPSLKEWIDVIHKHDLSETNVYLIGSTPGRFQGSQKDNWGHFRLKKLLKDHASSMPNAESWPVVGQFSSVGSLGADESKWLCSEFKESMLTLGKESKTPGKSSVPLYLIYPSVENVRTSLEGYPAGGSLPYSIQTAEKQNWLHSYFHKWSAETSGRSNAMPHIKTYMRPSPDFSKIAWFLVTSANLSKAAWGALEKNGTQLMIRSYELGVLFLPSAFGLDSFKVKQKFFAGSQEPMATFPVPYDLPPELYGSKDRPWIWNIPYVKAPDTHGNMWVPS
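Signal: AlphaScreen proximity between streptavidin donor and anti-FITC acceptor beads on intact substrate. Reaction: Tdp1 1 nM, substrate 15 nM final, 5 min RT after 15 min compound preincubation.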
IL-1B inflam inh: inflammasome signaling inhibition, IL-1 beta readout; THP-1 LPS/ATP IL-1B secretion, AlphaLISA, 16 h; hits give low values; activity change, % at 57.5 µM; 360,000 compounds, 4.7% hits; AID 743279; in the data active means activity change below about -50%; inconclusive means mostly about -30% to -49%; further: on the % scale 0 is the no-effect control and ±100 the full control effect
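Secreted IL-1B measured by AlphaLISA bead assay after 16 h compound exposure of THP-1 cells; compounds (final up to 57.5 uM) added 1 h before LPS (250 ng/mL) and ATP (1.25 mM) stimulation; lower signal means less secretion.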
TGFb inhibitor: inhibitors of TGF-b signaling; Potency, µM (top dose mostly 46.1 µM), for inactives: at the highest dose activity, negative = inhibition, most hits filed as inhibitors; 410,000 compounds, 1.2% hits; AID 588855; HepG2 CAGA-GFP TGF-b/SMAD3 reporter, GFP fluorescence, 18 h; TGF-beta stimulated, 500 pg/mL final; further: potency means the concentration at half of the fitted maximal effect; on the % scale 0 is the no-effect control and ±100 the full control effect; nearly all actives have a fitted effect of over 65% in size
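HEPG2 CAGA-GFP reporter cells (1000/well, DMEM with 1% FBS) received compounds, then recombinant TGF-beta at 500 pg/mL final for 18 hours at 37 degrees C. Per-cell GFP summed per well was normalised to unstimulated and stimulated DMSO controls before curve fitting.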
TDP1 cell noCPT: qHTS for Inhibitors of human tyrosyl-DNA phosphodiesterase 1 (TDP1): qHTS in cells in absence of CPT. 420,000 compounds, 15% hits. Potency, µM (doses to about 46.2 µM), inactives show top-dose activity change, negative = growth inhibition, usual class: inhibitors. DT40 Tdp1-/- hTDP1 cells, no CPT, ATP luminescence, 48 h; further: potency means the concentration at half of the fitted maximal effect; on the % scale 0 is the no-effect control and ±100 the full control effect; nearly all actives have a fitted effect of over 55% in size
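A cellular qHTS used chicken DT40 cells lacking endogenous Tdp1 but carrying stably transfected human TDP1. Compounds were applied without camptothecin, and cell growth kinetics were judged by ATP-dependent luminescence after ≥48 hr.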
HepG2 tox: kills HepG2 cells in TGF-b inhibitor counter-screen; Potency, µM (titrated, usually from 46.1 µM), for inactives: at the highest dose activity change, negative = cytotoxicity, actives largely listed as cytotoxic; HepG2 CAGA-GFP viability, ATP luminescence, 18 h; AID 588856; 410,000 compounds, 0.76% hits; further: potency means the concentration at half of the fitted maximal effect
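HepG2 CAGA-GFP cells (1000/well, DMEM with 1% FBS) received compound, then TGF-beta at 500 pg/mL final, and were incubated 18 hours at 37 degrees C. Viability was read by CellTiter-Glo luminescence. Media-only wells were set as complete cell-killing and DMSO as no toxicity.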
DT40 TDP1 CPT: growth inhibition of DT40 Tdp1-/-;hTDP1 cells with camptothecin (screen for TDP1 inhibitors) | 420,000 compounds, 12% hits | AID 686979 | chicken DT40 Tdp1-/-;hTDP1 cells + 20 nM CPT, ATP luminescence, 48 h | Potency, µM (highest dose often 46.2 µM), inactives show at the highest dose activity change, negative = growth inhibition, usual class: inhibitors; further: potency means the concentration at half of the fitted maximal effect; on the % scale 0 is the no-effect control and ±100 the full control effect; nearly all actives have a fitted effect of over 55% in size
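Cell growth measured by CellTiter-Glo luminescence after a minimum 48 h, 37 C compound exposure with 20 nM CPT in Tdp1-knockout DT40 cells stably expressing hTDP1, seeded 400/well; qHTS titration format.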
Starred values were filed as active, the others as inactive; ? = inconclusive; / = not tested or not shown; ! = not active in a repeat; [ ] = remark or other dose. Only some compounds are listed: those with a hit (about 18% of all), similar ones and a draw of the others. Unless noted, the call rests on the fitted dose curve; in most records, active means well fitted curve in the direction sought with a large enough effect; inconclusive means small, poorly fitted or top-dose-only effect, or another doubt; inactive means no such curve, though single readings can be large; an effect the other way counts as inactive or inconclusive.

SMILES	TDP1 block	IL-1B inflam inh	TGFb inhibitor	TDP1 cell noCPT	HepG2 tox	DT40 TDP1 CPT
O=C(Nc1ccn(CCCN2CCC(N3CCOCC3)CC2)c(=O)n1)OCc1ccccc1	/	0	3%	-10%	-17%	-16%
Cc1nc([N+](=O)[O-])cn1CC(O)c1ccc2c(c1)OCCCO2 (configuration not stated)	/	/	-10%	-4%	1%	1%
CCCOc1ccc(/C=N/NC(=O)CN2CCCCC2)cc1	/	-9	-17%	-18%	10%	8%
CC(C)(C)c1ccc(OCCCNCc2ccccc2)cc1	1%	-102*	?	?	-88%	?
COC(=O)c1sc2cccc(F)c2c1S(=O)(=O)Nc1cc(OC)cc(OC)c1	8%	/	?	4%	-1%	6%
O=C(Nc1ccccc1)C1=C[C@H](c2csc3ccccc23)C[C@H](OCCCCO)O1	5%	-29	?	?	-28%	?
c1ccc(-c2csc3ncnc(NCc4ccccn4)c23)cc1	6%	41	?	9.2µM*	-3%	12µM*
Cc1cccc(C)c1-n1nnnc1C(c1ccccc1)N1CCN(C/C=C/c2ccccc2)CC1 (configuration not stated)	/	22	?	16µM*	5%	21µM*
CN1CCN(CCCN(Cc2cccs2)C(=S)Nc2ccc(Cl)cc2)CC1	-3%	-65*	-5%	?	-21%	?
CC1(C(=O)NS(=O)(=O)c2ccccc2C(F)(F)F)CCN1C(=O)CCc1cccs1 (configuration not stated)	/	24	19%	-4%	9%	-15%
COC(=O)c1ccc(C(NC(=O)OCc2ccccc2)/C(F)=C/[C@@H](C)C(=O)NCc2ccc(-c3ccccc3)cc2)cc1 (some centres not stated)	3%	-2	?	?	-14%	16µM*
CCOc1cc(C2c3c(n[nH]c3C)C(=O)N2c2ccc(C)cc2)ccc1O (configuration not stated)	7%	3	-7%	-28%	-14%	-5%
COc1cccc(CN2CCN(c3ccc(F)cc3)C2=O)c1	-3%	-51*	0%	?	-5%	-17%
CSCCC(NC(=O)c1ccc(Cl)cc1Cl)C(=O)N1CCCCCCC1 (configuration not stated)	-9%	-7	-9%	23µM*	-73%	?
Cc1ccc(OCc2cc(C(=O)N3CCCC(C)C3)no2)cn1 (configuration not stated)	/	24	-11%	21µM*	-20%	16µM*
Fc1ccc(C(c2ccc(F)cc2)N2CCN(C/C=C\c3ccccc3)CC2)cc1	10%	/	/	21µM*	/	24µM*
COc1ccc(-n2c(=O)c3c4c(sc3n(C)c2=O)CN(C(C)=O)CC4)cc1	5%	/	-5%	12%	-4%	8%
O=C1c2ccccc2[C@@H]2C[C@@H](O)[C@H](Nc3cccc(C(F)(F)F)c3)CCN12	-2%[56.1 µM]	?	-27%	?	-20%	23µM*
COc1ccccc1-c1cc(NC(C)=O)c2ncc(-c3cccc(C(C)=O)c3)n2c1	/	-24	-20%	15µM*	-23%	23µM*
O=C(CN1CCN(S(=O)(=O)c2ccccc2F)CC1)N1CCc2ccccc2C1	5%	9	14%	?	-11%	5%
OCC1(Cc2ccccc2C(F)(F)F)CCN(Cc2ccccc2)CC1	5%	-61*	-3%	?	-35%	?
O=C1CCC[C@@H]2C[C@@]3(C[C@@H]4CCN1[C@H]24)Nc1cc(Cl)c(Cl)cc1NC3=NCc1ccccc1	/	-19	11µM*	20µM*	-32%	18µM*
Cc1nnc(N)s1	-1%	-2	-1%	2%	6%	-11%
COc1cccc(C2=CC(=O)C[C@H](c3ccc(Cl)cc3)C2)c1OC	2%	?	?	?	13%	23µM*
Clc1cccc(-n2ncc3c(N4CCN(Cc5ccccc5)CC4)ncnc32)c1	3%	/	0%	?	3%	23µM*
SMILES	TDP1 block	IL-1B inflam inh	TGFb inhibitor	TDP1 cell noCPT	HepG2 tox	DT40 TDP1 CPT
CCCC(NC(C)C(=O)N1C(C(=O)O)CC2CCCCC21)C(=O)OCC (configuration not stated)	-3%[56.1 µM]	/	/	1%	/	10%
O=C(Cn1c(SCC(=O)Nc2ccc(F)cc2)nc2ccccc21)NCc1ccc(F)cc1	-4%	/	-25%	?	-58%	?
Cc1cc(C)c(CN2CCN(CCCn3ccc(NC(=O)OCc4ccccc4)nc3=O)CC2)c(C)c1	/	-55*	?	18µM*	-95%	18µM*
O=C(CSc1nc(=O)[nH]c2c1CCCC2)NCc1ccc(F)cc1	3%	/	17%	?	1%	?
COc1ccccc1-n1c(=O)c2c3c(sc2n(Cc2ccccc2F)c1=O)CN(C(C)=O)CC3	5%	/	0%	-9%	2%	-22%
O=C(Nc1ccc(Cl)cn1)C1CCCN1S(=O)(=O)c1ccccc1 (configuration not stated)	4%	13	-11%	12µM*	5%	21µM*
COc1ccc(CC(N)c2csc(NC(=O)Nc3ccccc3Cc3ccccc3)n2)cc1 (configuration not stated)	/	-52*	?	16µM*	22µM*	21µM*
CCc1nnc(NC(=O)c2nc(S(=O)(=O)Cc3cccc(C)c3)ncc2Cl)s1	2%	-102*	11µM*	5.2µM*!	22µM*	5.8µM*
CC1=C(C(=O)Nc2ccc(C)cc2C)C(c2ccc(O)cc2)n2nc(SCC(=O)c3ccc(C)cc3)nc2N1 (configuration not stated)	-5%	/	5%	-13%	-5%	-20%
O=C(Nc1ccc(Cl)c(C(F)(F)F)c1)NC1CC2CCCC(C1)N2C1CC1 (configuration not stated)	/	?	?	11µM*	-91%	11µM*
Cc1ccc2c(c1)c1c3n2CCN(C(=O)c2cccc(C(F)(F)F)c2)C3CCC1 (configuration not stated)	8%	/	?	23µM*	-3%	?
COc1cccc(-c2ccc3ncnc(NCc4ccc5c(c4)OCO5)c3c2)c1	5%	/	?	/	-19%	/
CN(Cc1ccccc1)C(=O)c1ccc(NC(=O)Cc2ccc(NC(=O)C3CCCN(C(=O)C4CCCC4)C3)cc2)cc1 (configuration not stated)	/	0	-12%	?	-5%	?
C[C@H]1CCC(=O)N([C@H](CN=[N+]=[N-])Cc2ccccc2)CC1	/	-5	1%	?	-10%	-9%
